Pf Dd2 inh – P. falciparum Dd2 growth inhibitors, primary screen, SYBR Green fluorescence, single dose replicates | 94,000 compounds, 2.3% hits | activity change, % at 10 µM | 72 h; hits give low values; in the data active = activity change below about -80%; inconclusive = no clear call, values can overlap the other calls
C diff growth – C. difficile growth inhibitors, primary screen, HTS | Clostridium difficile clinical isolate growth, OD600, 24 h; hits give low values | growth activity, negative = inhibition, % at 16 µg/mL (by protocol) | 86,000 compounds, 0.25% hits | AID 1259249, 2017;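 active = mean growth activity at or below -80% and every replicate also at or below -80%; inconclusive = mean at or below -80% but some replicate above -80%; inactive = mean growth activity above -80%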;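 also: 0% = DMSO wells and -100% = levofloxacin 16 µg/mL wells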
T cruzi growth-1 – T. cruzi intracellular proliferation inhibitors, primary screen, cell-based, beta-gal Tulahuen parasites, NIH3T3 host, luminescence; 77,000 compounds, 5.9% hits; T. cruzi beta-gal in NIH3T3, GalScreen luminescence, 90 h; inhibition, % at 8.34 µM;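 active = mean inhibition above about 93%, with at least 55% of replicates each passing it, limit read from the data, passing the limit was not always enough; inconclusive = only one of those two conditions holds; inactive = neither condition holds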
T cruzi growth-2 – T. cruzi intracellular proliferation inhibitors, confirmation, cell-based, NIH3T3 host, beta-gal parasite, luminescence, cherry-pick | AID 651739, 2012 | 5,600 compounds, 72% hits | T. cruzi beta-gal in NIH3T3, GalScreen luminescence, 90 h | shares compounds with T cruzi growth-1 | inhibition, % at 8.35 µM;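 active = mean replicate inhibition above about 95% and at least 55% of replicates individually reaching it, limit read from the data; inconclusive = only one of the two criteria is met; inactive = neither criterion is met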
T cruzi growth-3 – inhibitors of intracellular T. cruzi replication, confirmation, NIH3T3 host cells, beta-gal parasites, cherry-pick, set 2. inhibition, % at 2.09 µM. T. cruzi beta-gal in NIH3T3, GalScreen luminescence, 90 h. shares compounds with T cruzi growth-1. 5,600 compounds, 21% hits;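 active = mean inhibition above about 95%, with at least 55% of replicates also reaching it, limit read from the data; inconclusive = meets just one of the two conditions; inactive = meets neither condition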;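 also: plate controls were neutral control median for no effect and positive control median for full effect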
NIH3T3 tox – cytotoxicity in mouse NIH/3T3 fibroblasts, confirmation, cytotoxicity control for T. cruzi proliferation inhibitor project, cell-based, cherry-pick, single point; shares compounds with T cruzi growth-1; NIH/3T3 viability, CellTiter-Glo ATP luminescence, 90 h; cytotoxicity (signal decrease), % at 8.35 µM; 5,600 compounds, 14% hits;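 active = mean signal decrease across replicates above about 35% based on untreated-well scatter, with enough replicates individually passing, limit read from the data; inconclusive = no rule stated though some were filed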;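 also: 0% = median of neutral control wells and 100% = median of positive control wells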
3T3 cytotox 2 – NIH/3T3 fibroblast cytotoxicity, confirmation, cytotoxicity control, cell-based, cherry-pick, single point, set 2 | shares compounds with T cruzi growth-1 | NIH/3T3 viability, CellTiter-Glo ATP luminescence, 90 h | inhibition, % at 24.9 µM | 5,600 compounds, 56% hits | AID 651744, 2012;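 active = mean loss of cell viability signal at or above a set limit, and enough replicates individually reaching it; inconclusive = meets only the mean limit or only the replicate share; inactive = meets neither condition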;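 also: 0% = median of neutral control wells and 100% = median of positive control wells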
Numbers without * were called inactive; ? = inconclusive; . = not tested or not shown; ! = a repeat was not active. This is a sample that favours compounds with a hit; in the whole collection about 6.8% have one here.

SMILES | Pf Dd2 inh | C diff growth | T cruzi growth-1 | T cruzi growth-2 | T cruzi growth-3 | NIH3T3 tox | 3T3 cytotox 2
COc1cc(CN2C[C@@H]3N[C@H](C2)C3c2ccc(-c3cccc(OC)c3)cc2)cc(OC)c1 (stereo partly specified) | -75 | 47 | . | . | . | . | .
COc1cc(CN2C[C@@H]3N[C@H](C2)C3c2ccc(-c3cncnc3)cc2)cc(OC)c1 (stereo partly specified) | -12 | -1 | . | . | . | . | .
C[C@@H](NC(=O)[C@H]1[C@H](CO)[C@H]2Cn3c(cccc3=O)[C@H]2N1CC1CCCCC1)c1ccccc1 | -21 | 10 | . | . | . | . | .
O=S(=O)(c1ccccc1)N1CCCCN2[C@H](C1)[C@@H](c1ccc(C#Cc3cccnc3)cc1)[C@@H]2CO | -1 | -1 | ? | ? | 46 | 0 | 24
O=C(Nc1cc(F)ccc1F)N1C[C@@H]2[C@H](c3ccccc31)[C@@H](CO)N2Cc1ccncc1 | -9 | 3 | 47 | . | . | . | .
C[C@@H]1CN([C@@H](C)CO)C(=O)c2cc(NC(=O)Nc3ccc(F)cc3)ccc2O[C@@H](C)CCCCO[C@H]1CN(C)Cc1ccc2c(c1)OCO2 | -80 | 23 | 89 | . | . | . | .
C[C@H](CO)N1C[C@H](C)[C@H](CN(C)Cc2ccc(Cl)c(Cl)c2)OCCCC[C@H](C)Oc2ccc(NC(=O)C3CCCCC3)cc2C1=O | -44 | 5 | 94 | . | . | . | .
COc1ccc(CN(C)C[C@H]2Oc3ccc(NC(=O)CCCCCC(=O)Nc4ccccc4N)cc3CC(=O)N([C@@H](C)CO)C[C@H]2C)cc1 | -76 | 2 | . | . | . | . | .
O=C(NC[C@H]1[C@H](c2ccccc2)[C@@H](CO)N1C(=O)C1CC1)NC1CCCC1 | -63 | -9 | 117* | 63 | 20 | -2 | 5
O=C(C[C@H]1CC[C@H]2[C@@H](COC[C@H](O)CN2Cc2ccccc2)O1)NCc1ccccc1Cl | -12 | . | 35 | . | . | . | .
CN1C(=O)c2cc(NC(=O)C3CC3)ccc2OC[C@H]2O[C@@H](CC(=O)Nc3cccc(Cl)c3)CC[C@@H]21 | 24 | 12 | . | . | . | . | .
COc1cccc(NC(=O)N(C)C[C@@H]2Oc3cc(-c4ccccc4OC)ccc3S(=O)(=O)N([C@H](C)CO)C[C@@H]2C)c1 | -42 | -8 | . | . | . | . | .
C[C@@H](NC(=O)C[C@@H]1CC[C@@H](NC(=O)c2cccnc2)[C@@H](CO)O1)c1ccccc1 | -2 | . | 28 | . | . | . | .
CO[C@H]1CN(C)C(=O)c2cc(NC(=O)Nc3ccc(Cl)cc3)ccc2OC[C@H](C)NC[C@H]1C | -9 | -1 | -28 | . | . | . | .
O=S(=O)(c1ccccc1)N1CCCCN2[C@H](CO)[C@H](c3ccc(C#CC4CCCC4)cc3)[C@@H]2C1 | -7 | 0 | 73 | . | . | . | .
C[C@H]1CCCCO[C@@H](CN(C)S(=O)(=O)c2ccccc2)[C@@H](C)CN([C@@H](C)CO)C(=O)c2cc(N(C)C)ccc2O1 | -60 | -6 | 107* | 69 | 14 | 19 | 17
CO[C@@H]1CN(C)C(=O)c2cc(NC(=O)Nc3c(C)noc3C)ccc2OC[C@H](C)N(CC2CC2)C[C@H]1C | 19 | . | 20 | . | . | . | .
C[C@@H]1CCCCO[C@@H](CN(C)S(=O)(=O)c2ccc(F)cc2)[C@H](C)CN([C@@H](C)CO)C(=O)c2cc(NS(=O)(=O)c3ccc(Cl)cc3)ccc2O1 | -56 | 8 | 103* | 95* | 95 | 6 | 34*
CC(C)c1cn(CC[C@H]2CC[C@H](NC(=O)Nc3cc(Cl)cc(Cl)c3)[C@H](CO)O2)nn1 | 6 | . | -25 | . | . | . | .
C[C@@H]1CN([C@H](C)CO)S(=O)(=O)c2ccc(C3=CCCCC3)cc2O[C@@H]1CN(C)C(=O)c1ccncc1 | -18 | -4 | 45 | . | . | . | .
COCC#Cc1ccc([C@H]2[C@H](CO)N3CCCCN(S(=O)(=O)c4cccc(OC)c4)C[C@@H]23)cc1 | -27 | 0 | 108* | 97* | 39 | 13 | ?
COc1ccc2c3c([nH]c2c1)[C@@H](CO)N(C(=O)NC(C)C)CC31CCN(C(=O)c2cccnc2)CC1 | -13 | 6 | . | . | . | . | .
CC(C)CC#Cc1ccc2c(c1)O[C@H](CN(C)Cc1ccccc1)[C@H](C)CN([C@H](C)CO)S2(=O)=O | -51 | 17 | 104* | 87 | 109* | 16 | 105*
C[C@@H]1CN([C@H](C)CO)C(=O)c2cc(C#Cc3ccccc3F)cnc2O[C@@H]1CN(C)S(=O)(=O)c1ccccc1 | -36 | -11 | 116* | 98* | 64 | 22 | 68*
COCC(=O)N(C)C[C@@H]1Oc2cc(C#CCC(C)C)ccc2S(=O)(=O)N([C@H](C)CO)C[C@@H]1C | 21 | -12 | 47 | . | . | . | .
SMILES | Pf Dd2 inh | C diff growth | T cruzi growth-1 | T cruzi growth-2 | T cruzi growth-3 | NIH3T3 tox | 3T3 cytotox 2
C/C=C/c1ccc([C@@H]2[C@@H](CO)N3CCCCN(S(=O)(=O)c4cccc(C)c4)C[C@H]23)cc1 | -40 | 1 | ? | 108* | 84 | 28 | 103*
C[C@@H]1CN([C@H](C)CO)S(=O)(=O)c2ccc(-c3cncnc3)cc2O[C@H]1CN(C)Cc1ccccc1 | -34 | -3 | ? | 91 | 64 | 52* | 68*
C[C@H](CO)N1C[C@H](C)[C@H](CN(C)Cc2ccc(C(=O)Nc3ccccc3N)cc2)Oc2ccc(NC(=O)Nc3ccccc3)cc2C1=O | -70 | -4 | 42 | . | . | . | .
CCC(=O)N1[C@H](CN(CC)C(=O)c2ccc(F)cc2)[C@H](c2ccccc2)[C@@H]1CO | 3 | 0 | -7 | . | . | . | .
CC(=O)N(C)C[C@@H]1Oc2cc(C#CC3CCCC3)ccc2S(=O)(=O)N([C@H](C)CO)C[C@@H]1C | -26 | 2 | 51 | . | . | . | .
CCC(=O)N(C)C[C@H]1Oc2cc(C#CC3CC3)ccc2S(=O)(=O)N([C@@H](C)CO)C[C@H]1C | 27 | . | -8 | . | . | . | .
COc1ccccc1-c1ccc2c(c1)O[C@@H](CN(C)CC1CCCC1)[C@H](C)CN([C@@H](C)CO)S2(=O)=O | -62 | 14 | 126* | 101* | 100* | 42* | 103*
CN1c2ccc(-c3cccc(C#N)c3)cc2[C@H]2[C@H](CCN2C(=O)C2CC2)[C@@H]1CO | -38 | -1 | . | . | . | . | .
